nsP2pro primary: inhibitors of chikungunya virus nsP2 protease; Q8JUX6; FRET peptide cleavage, nsP2pro, fluorescence 1 h; Potency, µM (titrated, usually from 24.9 µM), hits mostly inhibitors; 31,000 compounds, 1.1% hits; AID 1964107; calls by dose curve; further: nearly all actives have a fitted effect of over 60% in size
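FRET cleavage of 2.5 uM peptide 2 by 150 nM CHIKV protease domain at pH 8.0 (Tris, Tween 20). Compounds at 7 concentrations (up to 25 uM) preincubated 15 min. Fluorescence read after 1 h at room temperature.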
Each line names hits and unclear results; the compound was inactive in the other large screens; ! = a repeat was not active. Only a selection was taken, and hits are over-represented in it overall.

CC(C)(C)OC(=O)N1CCC(c2c(C(=O)NCCN3CCc4ccccc4C3)cnn2-c2ccc(F)cc2F)CC1	none
CC(C)(C)OC(=O)N1CCN(c2ccc(NCc3ncc(-c4ccc(C#N)cc4)o3)cc2)CC1	none
O=C1CCCC2=C1C(c1[nH]ncc1Cl)N=C(Nc1nc3cc(Cl)ccc3o1)N2 (stereo not given)	none
CC(C)(C)c1ccc(CNC(=S)NCc2ccc(NS(C)(=O)=O)c(F)c2)cc1	none
COC(=O)c1ccc(O)c2ncccc12	none
COc1ccccc1OC1(C(=O)O)CCN(c2ncnc(C)c2C)CC1	none
CN1CCN(C(CN)C2CCCCC2)CC1 (stereo not given)	none
O=C(Nc1ccccc1)c1cccs1	none
CCc1ccc(NS(=O)(=O)c2[nH]ncc2C(=O)OC)cc1	nsP2pro primary 10µM
COC(=O)CCSC/C=C(\C)CCn1cc(CCc2ccc(-c3ccccc3)cc2)nn1	none
O=C(c1ccc2c(c1)ncn2-c1ccc(Cl)cc1)N1CCCCC1	none
C/C=C/C=C/C1=C2C(=O)C3(C)C4C(C(=O)CC(O)/C=C/C)=C(O1)C1(C)C2C2(C)OC1(O)C4(C)OC23O (stereo not given)	none
O=C([C@@H]1C[C@H](N2CCN(c3ncccn3)CC2)CN1)N1CCC(F)(F)C1	none
CCCOc1ccccc1C(=O)Nc1nc2c(s1)CCCC2	nsP2pro primary 12.6µM
COc1ccc(NS(=O)(=O)c2ccc(N)cc2)nn1	none
O=[N+]([O-])c1ccc(-c2nc(Nc3ccc(F)c(F)c3)c3ccccc3n2)cc1	none
CCOC(=O)c1nn(-c2ccc(OC)cc2)c(=O)c2c(N)scc12	nsP2pro primary 11.2µM
CC(C)(C)OC(=O)N1CCC(c2ccc(NCc3ccc(-c4ccc(C#N)cc4)o3)cc2)CC1	none
O=C(O)c1ccc(-c2ccc3ncnc(NCCc4cnc[nH]4)c3c2)o1	none
c1ccc(-n2ccc(-c3nnc4n3CCCCC4)c2)cc1	nsP2pro primary 12.6µM
CCOc1ccc(CCNC(=O)c2cc3ccncc3n2Cc2cccc(C)n2)cc1OCC	none
NCCCC[C@@H]1NC(=O)[C@@H](Cc2c[nH]c3ccccc23)NC(=O)[C@H](c2ccccc2)NC(=O)[C@@H]2C[C@@H](OC(=O)NCCN)CN2C(=O)[C@H](Cc2ccccc2)NC(=O)[C@H](Cc2ccc(OCc3ccccc3)cc2)NC1=O	none
NS(=O)(=O)c1ccc(-n2nc(C(F)(F)F)cc2-c2ccc(F)cc2)cc1	none
Cc1cnc(CC2CCN(S(=O)(=O)c3ccc4c(c3)CCC4)CC2)n1CC1CC1	none
COCCCOc1ccnc(CS(=O)c2nc3ccccc3[nH]2)c1C (stereo not given)	none
COC(=O)[C@H](OC(C)=O)[C@H]1C(C)(C)C(=O)[C@H]2CC3=C4CC(=O)O[C@@H](c5ccoc5)[C@]4(C)CCC3[C@@]1(C)C2=O (stereo not given in full)	none
COc1ccc(OC)c(S(=O)(=O)N2CC(N(C3CCOCC3)S(C)(=O)=O)C2)c1	none
O=C1c2ccccc2NC(c2ccccc2O)N1Cc1ccccc1 (stereo not given)	none
CC(C)(C)c1ccc(CSc2nc3ncc(Br)cc3[nH]2)cc1	none
CC(=O)NCCc1c[nH]c2ccccc12	none
COc1ccccc1OCC(=O)NCc1nc(-c2ccc(Cl)cc2)no1	none
CC(=O)N1CCN(C(=O)c2cn3cc(-c4ccc(F)cc4)sc3n2)CC1	none
CCOc1ccc(CCNC(=O)c2cc3ccccc3n2Cc2ccccn2)cc1OCC	nsP2pro primary 7.94µM
O=C(c1ccccn1)N1C[C@@H]2C[C@H](C1)c1ccc(NS(=O)(=O)c3cccc(F)c3)c(=O)n1C2	none
O=C1N/C(=C\c2ccco2)C(=O)N1Cc1ccccc1	nsP2pro primary 12.6µM
COC(=O)c1c(NC(=O)/C(C#N)=C/c2ccc(OC)cc2)sc2c1C(C(=O)OC)CC2 (stereo not given)	none
Cc1c(C(=O)OC2CCCCC2)[nH]c2c1C(=O)CC(c1ccccc1Cl)C2 (stereo not given)	none
Cc1cc(-c2nc(Nc3ccc(F)c(F)c3)c3ccccc3n2)cc(C)n1	none
COc1ccc2nc(S(=O)Cc3ncc(C)c(OC)c3C)[nH]c2c1 (stereo not given)	nsP2pro primary 10µM!
COc1ccc(S(=O)(=O)Nc2ccc(C)n(CC(=O)O)c2=O)cc1	none
CC(C)C[C@H](NC(=O)CNC(=O)OCc1ccccc1)C(=O)N[C@@H](Cc1ccccc1)C(=O)CCl	none
Cc1ccc(CNc2ncnc3ccc(-c4ccc(C(=O)N(C)C)o4)cc23)o1	none
CCc1nc2c(c(-c3ccc(O)cc3)n1)CN(Cc1ccc(NC(C)=O)cc1)CC2	none
O=C1Nc2ccc(Cl)cc2/C1=C\c1cc(Cl)c(O)c(Cl)c1	none
CCOc1ccc(C(c2c(O)cc(C)n(CCOC)c2=O)N2CCN(c3ccccc3F)CC2)cc1 (stereo not given)	nsP2pro primary 12.6µM
CCNC(=O)c1ccc(-c2ccc3ncnc(NCc4nccs4)c3c2)o1	none
O=C(O)/C(S)=C/c1c[nH]c2ccc(F)cc12	nsP2pro primary 11.1µM
CCOC(=O)[C@H]1O[C@H]1C(=O)N[C@@H](CC(C)C)C(=O)NCCC(C)C	nsP2pro primary 7.08µM
Cc1cnc(-c2ccccc2C(C)C)nc1NCC1CN(c2cccnc2)C1	none
CC/C(=C(/c1ccc(O)cc1)c1ccc(OCCNC)cc1)c1ccccc1	none
CCN1CCN(C(=O)C2CCc3nnc(-c4cccc(C(F)(F)F)c4)n32)CC1 (stereo not given)	none
Cc1ccc(-n2ncc3c2CC(C)(C)CC3NS(=O)(=O)c2cn(C)cn2)cc1 (stereo not given)	none
NC(=O)c1ccc(Cc2c(-c3cccc(-c4ccccc4)c3)[nH]n(-c3nc(C(=O)O)cs3)c2=O)cc1	none
COCC(=O)N1c2nc(C(C)C)nn2C2(CCCCC2)[C@@H]2CCCC[C@@H]21	nsP2pro primary 11.2µM
O=C(Nc1ccc(F)c(C(F)(F)F)c1)Nc1nnc(-c2cccnc2)s1	none
O=C(NCc1ccncc1)c1nc2c(o1)CCN(CCCc1ccccc1)CC2	nsP2pro primary 14.1µM
CCOC(=O)c1csc(NC(=O)c2ccncc2NS(=O)(=O)c2ccc(C)cc2)n1	none
O=C(c1ccc(Cl)cc1)N(Cc1ccco1)Cc1ccco1	none
O=C([C@H](Cc1ccc(O[S+](=O)([O-])c2cccc3cnccc23)cc1)N[S+](=O)([O-])c1cccnc1)N1CCN(c2ccccc2)CC1	none
Cc1ccc(S(=O)(=O)c2cnc(SCC(=O)Nc3ccc4c(c3)OCCO4)[nH]c2=O)cc1Cl	none
O=C(c1ccc(F)cc1)N1CCC(N2CCCCCC2=O)CC1	none
CCCn1c(=O)c2[nH]c(-c3ccc(OCC(=O)O)cc3)nc2n(CCC)c1=O	none
Cc1cc(F)ccc1S(=O)(=O)Nc1cc2c(C(=O)O)c(C)oc2c2ccccc12	none
Cc1nn(C)c2c1C(c1ccccc1F)=NCC(=O)N2C	none
C/C=C(\C)C(=O)O	none
CCC[C@H](N[C@@H](C)C(=O)N1[C@H](C(=O)O)C[C@@H]2CCCC[C@@H]21)C(=O)O	none
N#Cc1ccc(NC(=O)Nc2nnc(-c3ccncc3)s2)cc1C(F)(F)F	none
O=C(c1ccc2c(c1)ncn2-c1ccc(C(F)(F)F)cc1)N1CCCCC1	none
CCOC(=O)C(Cc1cccc(N2CCN([S+](=O)([O-])c3ccccc3Cl)CC2)c1)OC (stereo not given)	none
COc1cc(CO)ccc1O[C@@H]1O[C@H](CO)[C@@H](O)[C@H](O)[C@H]1O	none
O=c1cc(-c2ccncc2)oc2c(-c3cccc(CO)c3)nccc12	nsP2pro primary 14.1µM
COc1cc(O)c(C(CC(=O)N2CCCC(C)C2)c2ccc(C)cc2)c(OC)c1 (stereo not given)	none
CC1(C)CCCC2(C)c3c4c(c(=O)oc(=O)c3=CCC12)=CCC1C(C)(C)CCCC41C (stereo not given)	none
Brc1ccc(-c2ccc(C3Nc4cccc5cccc(c45)N3)o2)cc1	none
CC(C)CCNC(=O)[C@H](CC(C)C)NC(=O)[C@H]1O[C@@H]1C(=O)O	none
OC[C@H]1O[C@@H](OCCc2ccc(O)cc2)[C@H](O)[C@@H](O)[C@@H]1O	none
O=C(NCc1ccnc2[nH]ccc12)c1cccc(Br)c1	nsP2pro primary 11.2µM
CCC(=O)NC(c1ccc(C)cc1)c1cc([N+](=O)[O-])c2cccnc2c1O (stereo not given)	none
